# Assay results published in PubChem BioAssay (NCATS).
# Records with an inconclusive call do not appear. A call without a number means that no potency is given here. Activity calls are given as the source filed them. The call rests on the fitted dose curve; in most records, active means well fitted activation curve with a large enough effect; inconclusive means small, poorly fitted or top-dose-only effect; inactive means flat fitted curve, though single readings scatter.
# Assay: qHTS for Activators of Parkin Expression: LOPAC Validation Assay (NLuc Reporter) (AID 720572)
# Conditions: Parkin promoter NanoLuc reporter cells, luminescence; series mostly up to 46.1 µM
# Excerpt: Parkin is an E3 ubiquitin ligase localized in the cytosol of cells expressed in many tissues, including brain, skeletal muscle, heart and liver tissues. One hour after stress induction by mitochondrial uncouplers (which mimic mitochondria damage by decreasing the mitochondrial inner membrane electrochemical gradient that is used to produce ATP), Parkin translocates from the cytosol to mitochondria in many cultured cell types, including neurons and HeLa cells. Administration of other mitochondrial poisons, such as Paraquat and azide in cells lacking mitochondrial DNA (mtDNA), induces Parkin translocation to mitochondria. […] It was proposed that Parkin (together with Pink1) mediates a mitochondrial quality control pathway to maintain organelle population fidelity by removing damaged mitochondria. Understanding the normal physiologic role of Parkin (and Pink1) may uncover novel treatment strategies for sporadic Parkinson's disease patients with mutation in these genes.
# A cell based qHTS in 1536 well format was developed assess modulation of Parkin expression using a neuronal cell line that stably expresses a stably expresses a luminescent coincidence reporter (FLuc and NLuc reporters) behind the Parkin promoter. The LOPAC library is used to validate the assay for quantitative high-throughput screening. The data herein reports the signal from the NLuc reporter. An increase in this signal = activation of Parkin expression. For this assay , a positive control normalized signal increase corresponding to a high quality qHTS curve class in both luminescent channels is the desired outcome for this assay.
# NIH Chemical Genomics Center [NCGC]
# NIH Molecular Libraries Probe Centers Network [MLPCN]
# Assay Submitter (PI): Richard Youle, National Institute of Neurological Disorders and Strokes (NINDS), NIH
# [1] Narendra, D., et al., Parkin is recruited selectively to impaired mitochondria and promotes their autophagy. J Cell Biol, 2008. 183(5): p.
# [2] Suen, D.F., et al., Parkin overexpression selects against a deleterious mtDNA mutation in heteroplasmic cybrid cells. Proc Natl Acad Sci U S A, 2010. […] 11835-40.
# [3] Cheng K, Inglese J. A coincedence reporter-gene system for high-throughput screening. Nat Methods. 2012: 9(10);937
# Five microliters (1,500 cells/well) of the Parkin coincidence reporter cells were seeded to 1536 well assay plates (Greiner Catalog # 789173-F) and incubated at 37 C, 5% CO2 for 24 hours. Compounds (23 nL) were pinned using the Kalypsys robotic system equipped with 1536 pin head adaptor in 7-point dose response. The assay plates were incubated for additional 24 hr at 37 C, 5% CO2 followed by a volume reduction in each well to 2 uL using an automated plate washer/aspirator. Following the volume reduction,2 uL of FLuc detection reagent and plates were incubated for 10 minutes at room temperature. The FLuc luminescence signal was obtained using the PerkinElmer ViewLux plate imager and then 2 uL of NanoLuc detection reagent was added to the plates. After another 10 minute incubation, NanoLuc signal was obtained using the PerkinElmer ViewLux plate imager as before. Data from each channel was normalized to DMSO (neutral control) and the positive control compounds (100%).
# Potency means the concentration at half of the fitted maximal effect.
row,SMILES,Potency
1,CC(C)NCC(O)COc1cccc2ccccc12 (stereo not given),inactive
2,C=CC(=O)c1ccc(CCCCCC)cc1,inactive
3,N#C/C(=C\c1c[nH]c2ccccc12)C(=O)c1ccc(O)c(O)c1,inactive
4,Brc1c(Br)c(Br)c2n[nH]nc2c1Br,inactive
5,O=C(Nc1ccccc1)c1cc([N+](=O)[O-])ccc1Cl,inactive
6,CN1C2CC(OC(=O)[C@H](CO)c3ccccc3)CC1C1OC12 (stereo not given in full),inactive
7,C=CC(C)=C[C@@]1(C)SC(=O)C(C)=C1O,inactive
8,c1ccc(-c2ccccn2)nc1,inactive
9,CN1CCC[C@H]1c1cccnc1,inactive
10,COc1cc(C(O)CO)ccc1OS(=O)(=O)O (stereo not given),inactive
11,C[N+]1(C)CCC(OC(=O)C(c2ccccc2)c2ccccc2)CC1,inactive
12,CNc1ncnc2c1ncn2[C@@H]1O[C@H](CO)[C@@H](O)[C@H]1O,inactive
13,CC(C)NC[C@@H](O)c1ccc(O)c(O)c1,inactive
14,CO/N=C(\C(=O)N[C@@H]1C(=O)N2C(C(=O)O)=C(COC(C)=O)CS[C@H]12)c1csc(N)n1,inactive
15,O=C(O)[C@@H]1C[C@@H](C(=O)O)N1,inactive
16,CC1CN(S(=O)(=O)c2cccc3cnccc23)CCN1 (stereo not given),inactive
17,COc1cc2nc(N3CCN(C(=O)OCc4ccccc4)C(C(=O)NC(C)(C)C)C3)nc(N)c2cc1OC (stereo not given),inactive
18,Nc1nc(SCc2ccc([N+](=O)[O-])cc2)c2ncn([C@@H]3O[C@H](CO)[C@@H](O)[C@H]3O)c2n1,inactive
19,NC[C@@H]1O[C@H](C23CC4CC(CC(C4)C2)C3)Cc2c1ccc(O)c2O,inactive
20,CCCCCC(O)c1cccc(OCc2ccc3ccccc3n2)c1 (stereo not given),inactive

row,SMILES,Potency
1,OC[C@H]1O[C@@H](n2cnc3c(NC4CCCC4)ncnc32)[C@H](O)[C@@H]1O,inactive
2,OCC1O[C@H]([S-])[C@H](O)[C@@H](O)[C@@H]1O.[Au+] (stereo not given in full),16.4 µM (active)
3,Cc1cc(NC2CCCCC2)nc(-n2nc(C)cc2C)n1,inactive
4,CC(C)CC(NP(=O)(O)O[C@@H]1O[C@@H](C)[C@H](O)[C@@H](O)[C@H]1O)C(=O)NC(Cc1c[nH]c2ccccc12)C(=O)O (stereo not given in full),inactive
5,N=C(N)SCCc1ccc(CCSC(=N)N)cc1,inactive
6,O=C(/C=C/c1ccc(O)c(O)c1)OCCc1ccccc1,inactive
7,C[C@@H](CN1CCC(Cc2ccccc2)CC1)[C@@H](O)c1ccc(O)cc1,inactive
8,CCCCCCCCCCCCCCCCCC(=O)NCC(COP(=O)([O-])OCC[N+](C)(C)C)OCC (stereo not given),inactive
9,O=c1[nH]c2cc(Cl)c(Cl)cc2[nH]c1=O,inactive
10,CCCCCCCCCCCCCCCC(=O)NCC(COP(=O)([O-])OCC[N+](C)(C)C)OCC (stereo not given),inactive
11,C[N+](C)(C)CC(=O)[O-],inactive
12,O=C(O)c1cc(=O)c2ccccc2[nH]1,inactive
13,CN1CCc2cc(NC(=O)Nc3cccnc3)ccc21,inactive
14,C[C@@H](NC(=O)/C(C#N)=C/c1ccc(O)c(O)c1)c1ccccc1,inactive
15,O=C1O/C(=C/Br)CCC1c1cccc2ccccc12 (stereo not given),inactive
16,CCCCCCCCCCCCCCCC(=O)OC(CC(=O)O)C[N+](C)(C)C (stereo not given),inactive
17,CCCCCCCCCCCCCCCCCCNC(=O)OCC(COP(=O)([O-])OCC[n+]1ccsc1)OC (stereo not given),inactive
18,O=C1NC(=O)/C(=C/c2ccc3nccnc3c2)S1,inactive
19,N.N.O=C(O)C1(C(=O)O)CCC1.[Pt],inactive
20,CC(C)(C)c1ccc(S(=O)(=O)/C=C/C#N)cc1,inactive
